Screens: PubChem BioAssay, National Center for Advancing Translational Sciences (NCATS)
Many of the other results were omitted from the sample, so hits are more common in it than they were.
TDP1 cell noCPT: qHTS for Inhibitors of human tyrosyl-DNA phosphodiesterase 1 (TDP1): qHTS in cells in absence of CPT; AID 686978, 2013; Potency, µM (doses to about 46.2 µM), without a hit: top-dose activity change, negative = growth inhibition, most hits filed as inhibitors; DT40 Tdp1-/- hTDP1 cells, no CPT, ATP luminescence, 48 h; hit rate 15% among 420,000; also: potency is read from the fitted curve at half-maximal effect; nearly all actives have a fitted effect of over 55% in size
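Compound effects on proliferation are scored in DT40 Tdp1-/-;hTDP1 cells in the absence of CPT. ATP levels (CellTiter-Glo luminescence) are recorded after a ≥48 hr, 37 °C incubation.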
ALOX12 inh: ALOX12 (human) lipoxygenase inhibition | Potency, µM (series often up to 108 µM), for the others: top-dose activity change, negative = inhibition, most hits filed as inhibitors | hit rate 1.1% among 580,000 | AID 1671190 | purified 12hLO, xylenol orange hydroperoxide absorbance | P18054; also: potency is read from the fitted curve at half-maximal effect
Target sequence (P18054 whole entry, looked up): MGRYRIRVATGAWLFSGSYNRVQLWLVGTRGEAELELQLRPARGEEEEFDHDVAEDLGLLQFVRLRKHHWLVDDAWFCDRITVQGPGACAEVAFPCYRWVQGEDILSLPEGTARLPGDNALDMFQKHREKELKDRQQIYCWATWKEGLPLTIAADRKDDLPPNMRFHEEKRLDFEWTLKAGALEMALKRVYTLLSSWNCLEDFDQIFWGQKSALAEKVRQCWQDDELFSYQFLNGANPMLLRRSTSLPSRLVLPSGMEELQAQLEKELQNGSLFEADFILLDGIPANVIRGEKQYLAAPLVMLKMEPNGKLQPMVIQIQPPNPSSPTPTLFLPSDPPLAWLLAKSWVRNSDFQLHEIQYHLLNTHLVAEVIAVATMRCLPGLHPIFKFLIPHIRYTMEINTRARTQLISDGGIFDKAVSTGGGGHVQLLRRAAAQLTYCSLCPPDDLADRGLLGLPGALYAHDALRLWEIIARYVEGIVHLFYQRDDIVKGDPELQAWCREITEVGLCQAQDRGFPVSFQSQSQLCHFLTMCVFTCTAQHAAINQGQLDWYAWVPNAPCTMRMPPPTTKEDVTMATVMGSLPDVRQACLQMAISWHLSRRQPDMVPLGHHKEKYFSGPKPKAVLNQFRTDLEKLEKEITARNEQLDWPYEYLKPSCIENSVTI
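Purified human 12hLO at 150 nM in 25 mM Hepes, 0.01% Triton X-100, pH 7.0, preincubated 15 min at room temperature with compound. Reaction started with 40 uM arachidonic acid, 30 min at room temperature. Hydroperoxide measured by Fe-xylenol orange, 573/405 nm absorbance ratio.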
TDP1 cell CPT: DT40-hTDP1 cell growth loss with CPT | chicken DT40 Tdp1-/-;hTDP1 cells + 20 nM CPT, ATP luminescence, 48 h | Potency, µM (highest dose often 46.2 µM), for inactives: top-dose activity change, negative = growth inhibition, most hits filed as inhibitors | hit rate 12% among 420,000; also: potency is read from the fitted curve at half-maximal effect; nearly all actives have a fitted effect of over 55% in size
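Chicken DT40 Tdp1-/- cells complemented with human TDP1, 400 cells/well, exposed to compounds plus 20 nM camptothecin for at least 48 h at 37 C; viability read as ATP content by CellTiter-Glo luminescence.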
IL-1B inflam inh: blocks inflammasome-driven IL-1 beta release. hit rate 4.7% among 360,000. THP-1 LPS/ATP IL-1B secretion, AlphaLISA, 16 h; hits give low values. activity change, % at 57.5 µM; in the data active = activity change below about -50%; inconclusive = mostly about -30% to -49%
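THP-1 cells pretreated 1 hr with compounds (up to 57.5 uM final), then stimulated with LPS (250 ng/mL final) plus ATP (1.25 mM final); secreted IL-1B measured by AlphaLISA after 16 hr, decreased signal indicating inhibition.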
HT1080 IDH1KD tx: kills HT-1080 cells with IDH1 knockdown; HT-1080 IDH1 knockdown viability, ATP luminescence, 48 h; Potency, µM (doses to about 46.1 µM), for inactives: at the top dose activity, negative = toxicity, most hits filed as cytotoxic; hit rate 2% among 360,000;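 also: potency is read from the fitted curve at half-maximal effect; 0% = DMSO wells and -100% = cell-free medium wells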
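CellTiter-Glo luminescence after 48 h compound exposure at 37 degrees C of IDH1-knockdown HT-1080 cells in 5% FBS RPMI. %Activity scaled between DMSO wells and cell-free media wells, with curves fitted and assigned curve classes.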
HT1080-NT tox: kills 2HG-producing HT-1080-NT fibrosarcoma cells; HT-1080-NT fibrosarcoma viability, CellTiter-Glo ATP luminescence, 48 h; Potency, µM (doses to about 46.1 µM), for the others: at the highest dose activity, negative = less viability, usual class: cytotoxic; hit rate 1.6% among 360,000;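 also: NT is the 2HG producing partner of a matched IDH1 knockdown line; potency is read from the fitted curve at half-maximal effect; 0% = DMSO-treated cells and -100% = media-only wells without cells; nearly all actives have a fitted effect of over 55% in size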
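Viability by CellTiter-Glo luminescence after 48 h compound exposure at 37C of HT-1080-NT cells (750/well, RPMI, 5% FBS). % activity scaled between DMSO wells and medium-only wells, then curve-fitted and categorized by curve class.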
Starred values were filed as active, the others as inactive; [ ] = remark or other dose. Unless noted, calls follow the shape of the dose curve; as a rule, active = well fitted curve in the direction sought with a large enough effect; inconclusive = small, poorly fitted or top-dose-only effect, or another doubt; inactive = no such curve, though single readings can be large; an effect the other way counts as inactive or inconclusive. Unless noted, % is scaled to controls: 0 for no effect and ±100 for the full control effect.

For Cc1ccc(S(=O)(=O)Nc2ccc(Nc3nccn4c(-c5cccc(OC(F)(F)F)c5)cnc34)cc2)cc1 the results were TDP1 cell noCPT 11.6µM*, ALOX12 inh inconclusive, TDP1 cell CPT 18.4µM*, IL-1B inflam inh -26.5, HT1080 IDH1KD tx inconclusive and HT1080-NT tox 18.4µM*.
`Cc1ccc(-c2ccc(OCC(=O)N3CCOCC3)cc2)cc1` gave TDP1 cell noCPT inconclusive, ALOX12 inh -29.3%, TDP1 cell CPT -8.8%, IL-1B inflam inh 0.0, HT1080 IDH1KD tx -13.6% and HT1080-NT tox -8.1%.
For Cc1cccc(N/N=C(\C#N)S(=O)(=O)C(C)(C)C)c1 the results were TDP1 cell noCPT inconclusive, ALOX12 inh inconclusive, TDP1 cell CPT 3.8%, IL-1B inflam inh 21.1, HT1080 IDH1KD tx -2.4% and HT1080-NT tox -5.7%.
Screening COc1ccc(-c2nc(P(=O)(OC)OC)c(NCc3cccnc3)o2)cc1 returned ALOX12 inh -25.0%.
Cc1cc(Cl)ccc1NS(=O)(=O)c1c(C)cc(N2C(=O)CCS2(=O)=O)cc1C was read as ALOX12 inh 1.3%.
`NC(C(=O)O)C1ON=C(Cl)C1O` (stereo not drawn) gave TDP1 cell noCPT 5.8µM*, ALOX12 inh inconclusive, TDP1 cell CPT 5.8µM*, IL-1B inflam inh 56.0, HT1080 IDH1KD tx inconclusive and HT1080-NT tox 20.6µM*.
Screening COC1CCC12CCN(C(=O)c1cccnc1)CC2 (stereo not drawn) returned ALOX12 inh 4.0%.
`CCN1CCc2c(sc(-n3cccc3)c2C(CCC(C)C)NC(=O)NCCC(=O)OC)C1` (stereo not drawn) gave TDP1 cell noCPT 25.9µM*, ALOX12 inh -5.3% and TDP1 cell CPT inconclusive.
Screening O=S(=O)(NCCCCCNS(=O)(=O)c1ccc(F)cc1)c1ccc(F)cc1 returned TDP1 cell noCPT 12.6µM*, ALOX12 inh -14.7%, TDP1 cell CPT 11.2µM*, IL-1B inflam inh 9.9, HT1080 IDH1KD tx -18.2% and HT1080-NT tox -21.7%.
Screening CCCCCCCCCC[n+]1ccc(/C=C/c2c(C)[nH]c3ccccc23)cc1 returned TDP1 cell noCPT 0.398µM* and TDP1 cell CPT 0.562µM*.
Screening N#CC1(NC(=O)CNc2ccc(F)cc2Cl)CCCC1 returned ALOX12 inh 10.7%.
Screening Cc1ccccc1C(=O)N1CCN(c2ccc(NC(=O)CSc3ccc(Cl)cc3)cc2)CC1 returned TDP1 cell noCPT 10.3µM*, ALOX12 inh 4.2%, TDP1 cell CPT 16.4µM*, IL-1B inflam inh -72.1*, HT1080 IDH1KD tx inconclusive and HT1080-NT tox -25.0%.
CC(=O)Nc1ccc(C(=O)OCC(=O)NCc2ccccc2)cc1 was read as TDP1 cell noCPT 20.6µM*, ALOX12 inh -12.0%, TDP1 cell CPT inconclusive, IL-1B inflam inh 33.3, HT1080 IDH1KD tx 25.9µM* and HT1080-NT tox inconclusive.
For COc1ccc(Cl)cc1NC(=O)NCCN1CCCCC1 the results were TDP1 cell noCPT -9.6%, ALOX12 inh -5.6%, TDP1 cell CPT -0.7%, IL-1B inflam inh -27.1, HT1080 IDH1KD tx -2.0% and HT1080-NT tox -3.3%.
O=C1NC2(CCCCC2)N(C(=O)c2ccccc2Br)C2=C1CCCC2 was read as ALOX12 inh -2.9%.
For COc1cc(NS(=O)(=O)c2cc(Br)cc3c2N(C(C)=O)C(C)C3)cc(OC)c1 (stereo not drawn) the results were TDP1 cell noCPT 18.4µM*, ALOX12 inh -3.4% and TDP1 cell CPT 13µM*.
Cc1ccc2c(c1)c(-c1ccccc1)c(-c1ccccc1)n2CCC#N was read as ALOX12 inh 2.4%.
CCCCCCCCOc1ccc(/C=C/C(=O)C2C(=O)C=C(C)OC2=O)cc1 (stereo not drawn) was read as ALOX12 inh -15.8%.
COc1ccc2c(c1OC)C(Cc1ccccc1)N1CCc3cc4c(cc3C1=C2)OCO4 (stereo not drawn) was read as TDP1 cell noCPT 3.76µM* and TDP1 cell CPT 2.99µM*.
For O=C1OCCN1C(=O)[C@H]1[C@H](c2ccccc2)C(c2cccc(Cl)c2)=NN1c1ccc(Br)cc1 the results were TDP1 cell noCPT -10.8%, ALOX12 inh -9.9%, TDP1 cell CPT -12.5%, IL-1B inflam inh 0.0, HT1080 IDH1KD tx -17.4% and HT1080-NT tox -2.8%.
CC(C)OC(=O)c1nc2ccccc2nc1N1CCN(c2ccc(F)cc2)CC1 was read as ALOX12 inh -43.6%.
`COc1cccc(CN(C)C(=O)C2CCCN(C(=O)c3ccc(Cl)cc3)C2)c1` (stereo not drawn) gave TDP1 cell noCPT inconclusive, ALOX12 inh 13.6%, TDP1 cell CPT 20.6µM*, IL-1B inflam inh 11.9, HT1080 IDH1KD tx 4.6% and HT1080-NT tox -2.0%.
Cn1c(=O)c2c(nc(NCc3ccco3)n2Cc2ccccc2Cl)n(C)c1=O was read as TDP1 cell noCPT 2.06µM*, ALOX12 inh -24.4%, TDP1 cell CPT 4.11µM*, IL-1B inflam inh -9.9, HT1080 IDH1KD tx 6.7% and HT1080-NT tox -0.9%.
Screening Cc1ccc(NC(=O)C2C(=O)N(CCO)C3(C)CC2c2ccccc2O3)cc1 (stereo not drawn) returned TDP1 cell noCPT -17.9%, ALOX12 inh -15.7%, TDP1 cell CPT -17.6%, IL-1B inflam inh -15.4, HT1080 IDH1KD tx 0.0% and HT1080-NT tox 2.1%.
COc1ccc(CCC(=O)N2CCN(c3cccc(C)c3C)CC2)cc1 was read as TDP1 cell noCPT inconclusive, ALOX12 inh -11.3%, TDP1 cell CPT inconclusive, IL-1B inflam inh -10.7, HT1080 IDH1KD tx -6.1% and HT1080-NT tox -1.9%.
Screening O=C(c1ccncc1)N1CCN(c2cccc(C(F)(F)F)c2)CC1 returned TDP1 cell noCPT inconclusive, ALOX12 inh 3.1%, TDP1 cell CPT inconclusive, IL-1B inflam inh -1.8, HT1080 IDH1KD tx -6.4% and HT1080-NT tox -4.7%.
`COc1ccc(S(=O)(=O)/N=C2/C=CC(=O)C(C)=C2C)cc1` gave TDP1 cell noCPT 1.64µM*, TDP1 cell CPT 1.84µM*, IL-1B inflam inh 49.7, HT1080 IDH1KD tx -7.6% and HT1080-NT tox -9.8%.
For COc1ccc(-c2cc3nc(C4CCN(C(=O)OC(C)(C)C)CC4)c(C(=O)Nc4cc(Cl)cc(Cl)c4)cn3n2)cc1 the results were TDP1 cell noCPT inconclusive, ALOX12 inh 1.1% and TDP1 cell CPT -35.2%.
`CCCc1ccc(OCc2ccc(C(=O)NN)o2)c(OC)c1` gave TDP1 cell noCPT 23.1µM*, ALOX12 inh 2.1%, TDP1 cell CPT 5.7%, IL-1B inflam inh 25.8, HT1080 IDH1KD tx -17.9% and HT1080-NT tox inconclusive.
`O=C(Nc1c2c(nn1-c1ccc(Cl)cc1)CS(=O)(=O)C2)c1cccc(F)c1` gave TDP1 cell noCPT 18.4µM*, ALOX12 inh inconclusive and TDP1 cell CPT 20.6µM*.
